# Source: PubChem BioAssay AID1159580 (chemical genetic matrix, 2015)
# Values joined by “and” are separate entries in the source; they are usually repeats but may differ in a detail not shown here. Equal entries are not always repeated. Screen size: about 5,500 compounds; about 2,000 (36%) were called active. Roughly 18% stayed inconclusive and do not appear here. This is one part of the list. Values without a mark were called inactive. Rule as the data show it: active = normalized growth mostly below about 0.91 (no sharp cut-off); inconclusive = no clear call, values can overlap the other calls; inactive = mostly above about 0.92.
# Test: chemical genetic growth profiling, strain panel (AID 1159580);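 also: tested at 20 µM; growth read once vehicle control cultures reached saturation at 30 °C; 1 = growth at the plate median or of vehicle wells; lower values mean less growth of the strain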
# Details: S. cerevisiae deletion strains, growth OD
structure (smiles),measurement,setting,value
O=C(Nc1ccc([N+](=O)[O-])cc1Cl)c1cc(Cl)ccc1O,normalized growth,"locus YAL021C, strain ccr4, hits give low values",0.798 (active)
same,normalized growth,"locus YAL026C, strain drs2, hits give low values",0.931
same,normalized growth,"locus YAL030W, strain snc1, hits give low values",0.937
same,normalized growth,"locus YAL040C, strain CLN3, hits give low values",0.969
same,normalized growth,"locus YBL061C, strain skt5, hits give low values",0.818 (active)
same,normalized growth,"locus YBR009C, strain hhf1, hits give low values",0.896 (active)
same,normalized growth,"locus YBR021W, strain FUR4, hits give low values",0.898
same,normalized growth,"locus YBR023C, strain chs3, hits give low values",0.757 (active)
same,normalized growth,"locus YBR171W, strain sec66, hits give low values",1.01
same,normalized growth,"locus YBR229C, strain ROT2, hits give low values",0.991
same,normalized growth,"locus YBR231C, strain swc5, hits give low values",0.69 (active)
same,normalized growth,"locus YBR279W, strain paf1, hits give low values",0.748 (active)
same,normalized growth,"locus YCL011C, strain gbp2, hits give low values",0.944
same,normalized growth,"locus YCL016C, strain dcc1, hits give low values",0.458 (active)
same,normalized growth,"locus YCL029C, strain bik1, hits give low values",1.15 [resistant] (active)
same,normalized growth,"locus YCL061C, strain MRC1 (second series), hits give low values",0.999
same,normalized growth,"locus YCL069W, strain vba3, hits give low values",0.959
same,normalized growth,"locus YCR088W, strain abp1, hits give low values",0.97
same,normalized growth,"locus YDL005C, strain med2, hits give low values",1.09 [resistant] (active)
same,normalized growth,"locus YDL035C, strain GPR1, hits give low values",0.856 (active)
same,normalized growth,"locus YDL040C, strain nat1, hits give low values",0.681 (active)
same,normalized growth,"locus YDL074C, strain BRE1, hits give low values",0.895
same,normalized growth,"locus YDL101C, strain DUN1, hits give low values",0.983
same,normalized growth,"locus YDL185W, strain tfp1, hits give low values",1.01
same,normalized growth,"locus YDL192W, strain arf1, hits give low values",1.01
same,normalized growth,"locus YDR001C, strain nth1, hits give low values",0.989
same,normalized growth,"locus YDR069C, strain doa4, hits give low values",1.03
same,normalized growth,"locus YDR101C, strain arx1, hits give low values",1.22 [resistant] (active)
same,normalized growth,"locus YDR137W, strain rgp1, hits give low values",0.18 (active)
same,normalized growth,"locus YDR150W, strain NUM1, hits give low values",0.878 (active)
same,normalized growth,"locus YDR159W, strain sac3, hits give low values",0.785 (active)
same,normalized growth,"locus YDR162C, strain NBP2, hits give low values",0.832 (active)
same,normalized growth,"locus YDR195W, strain ref2",1.24 [resistant] (active)
same,normalized growth,"locus YDR297W, strain sur2, hits give low values",0.938
same,normalized growth,"locus YDR318W, strain mcm21, hits give low values",1.03
same,normalized growth,"locus YDR334W, strain swr1, hits give low values",0.981
same,normalized growth,"locus YDR335W, strain msn5, hits give low values",0.997
same,normalized growth,"locus YDR363W, strain ESC2, hits give low values",0.95
same,normalized growth,"locus YDR388W, hits give low values",0.989
same,normalized growth,"locus YDR392W, strain spt3, hits give low values",0.828
same,normalized growth,"locus YDR502C, strain sam2, hits give low values",1.02
same,normalized growth,"locus YEL003W, strain gim4, hits give low values",1.07
same,normalized growth,"locus YEL037C, strain rad23, hits give low values",1.01
same,normalized growth,"locus YEL061C, strain CIN8 (second series), hits give low values",1
same,normalized growth,"locus YEL061C, strain CIN8, hits give low values",0.965
same,normalized growth,"locus YER002W, strain NOP16, hits give low values",0.884 (active)
same,normalized growth,"locus YER015W, strain faa2, hits give low values",0.901 (active)
same,normalized growth,"locus YER016W, strain bim1, hits give low values",0.772 (active)
same,normalized growth,"locus YER110C, hits give low values",0.934
same,normalized growth,"locus YER111C, strain swi4, hits give low values",1.16 [resistant] (active)
same,normalized growth,"locus YER155C, strain BEM2 (second series), hits give low values",0.985
same,normalized growth,"locus YER155C, strain BEM2, hits give low values",0.99
same,normalized growth,"locus YER167W, strain BCK2, hits give low values",0.929
same,normalized growth,"locus YFR010W, strain ubp6, hits give low values",0.959
same,normalized growth,"locus YGL078C, strain dbp3, hits give low values",1.01
same,normalized growth,"locus YGL086W, strain mad1, hits give low values",0.954
same,normalized growth,"locus YGL167C, strain pmr1, hits give low values",0.606 (active)
same,normalized growth,"locus YGL173C, strain kem1, hits give low values",0.994
same,normalized growth,"locus YGL227W, strain vid30, hits give low values",0.997
same,normalized growth,"locus YGL240W, strain doc1, hits give low values",0.6 (active)
same,normalized growth,"locus YGL248W, strain PDE1, hits give low values",0.932
same,normalized growth,"locus YGL253W, strain hxk2, hits give low values",0.933
same,normalized growth,"locus YGR078C, strain PAC10, hits give low values",0.948
same,normalized growth,"locus YGR135W, strain pre9, hits give low values",1.03
same,normalized growth,"locus YGR252W, strain gcn5, hits give low values",1.01
same,normalized growth,"locus YHR013C, strain ard1, hits give low values",0.627 (active)
same,normalized growth,"locus YHR027C, strain rpn1, hits give low values",0.944
same,normalized growth,"locus YHR030C, strain SLT2, hits give low values",0.922 and 0.995
same,normalized growth,"locus YHR079C, strain IRE1 (second series), hits give low values",1.14 [resistant] (active)
same,normalized growth,"locus YHR079C, strain IRE1, hits give low values",0.981
same,normalized growth,"locus YHR094C, strain hxt1, hits give low values",1.05
same,normalized growth,"locus YHR129C, strain ARP1, hits give low values",0.944
same,normalized growth,"locus YHR142W, strain chs7, hits give low values",0.967
same,normalized growth,"locus YHR200W, strain rpn10, hits give low values",1
same,normalized growth,"locus YIL066C, strain RNR3, hits give low values",0.9
same,normalized growth,"locus YIL073C, strain SPO22, hits give low values",1.59 [resistant] (active)
same,normalized growth,"locus YIL125W, strain kgd1, hits give low values",1
same,normalized growth,"locus YIR030C, strain dcg1, hits give low values",1.14 [resistant] (active)
same,normalized growth,"locus YJL092W, strain hpr5, hits give low values",0.965
same,normalized growth,"locus YJL095W, strain BCK1 (second series), hits give low values",0.91 (active)
same,normalized growth,"locus YJL095W, strain BCK1, hits give low values",0.91 and 1
same,normalized growth,"locus YJL115W, strain asf1, hits give low values",1.05
same,normalized growth,"locus YJL129C, strain trk1, hits give low values",1.13
same,normalized growth,"locus YJL134W, strain LCB3, hits give low values",0.978
same,normalized growth,"locus YJL154C, strain vps35, hits give low values",0.979
same,normalized growth,"locus YJL164C, strain tpk1, hits give low values",0.952
same,normalized growth,"locus YJL166W, strain qcr8, hits give low values",0.758 (active)
same,normalized growth,"locus YJL168C, strain set2, hits give low values",0.996
same,normalized growth,"locus YJL187C, strain SWE1 (second series), hits give low values",0.903
same,normalized growth,"locus YJR043C, strain POL32, hits give low values",0.929
same,normalized growth,"locus YJR066W, strain TOR1, hits give low values",0.904
